Source: PubChem BioAssay (NCI)
This is part of a sample that, as a whole, favours compounds with a hit. Of some 83,000 tested, about 20% had one in any assay.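 Assay: single dose, 48 h. Readout: percent growth (0 = no net growth; negative = cell death). Active: <10.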 Activity calls are given as the source filed them.

What was measured:
Assay in all cases: NCI-60 one-dose screen, 48 h (100 = growth as untreated, 0 = no growth, -100 = all killed)
Settings in all cases: 10 µM unless noted
[1] = system: SK-MEL-2 melanoma
[2] = system: EKVX NSCLC
[3] = system: SN12C renal
[4] = system: UO-31 renal
[5] = system: TK-10 renal
[6] = system: ACHN renal
[7] = system: CAKI-1 renal
[8] = system: A498 renal
[9] = system: CCRF-CEM leukemia
[10] = system: MOLT-4 leukemia

Measured: growth

CS(=O)(=O)c1ccc(-c2[nH]c3ccc(F)cc3c2/C=N/O)cc1
inactive: [1] 94.9% | [2] 98.4% | [3] 99.1% | [4] 82.5% | [5] 99.4% | [6] 97% | [7] 81.4% | [8] 99.2% | [9] 92.9% | [10] 92.9%

O=C1/C(=C/c2ccccc2[N+](=O)[O-])COc2ccc(O)c(O)c21
active: [1] 3.35% | [2] 7.9% | [3] -29.1% | [4] -67.8% | [5] 3.34% | [6] 3.22% | [7] 6.79% | [9] -2.4% | [10] -8.56%
inactive: [8] 77.4%

O=C(NCOC(O)C(Cl)(Cl)Cl)NCOC(O)C(Cl)(Cl)Cl (stereo not given)
inactive: [1] 89.7% | [2] 107% | [3] 97.8% | [4] 78.4% | [5] 100% | [6] 92.8% | [7] 95.9% | [8] 77.1% | [9] 105% | [10] 98.9%

Cc1cc(=O)[nH]c(N/N=C/c2cc(Br)ccc2O)n1
active: [2] 9.68% | [4] -3.92% | [7] -5.73%
inactive: [1] 26.9% | [3] 48.1% | [5] 45% | [6] 14.5% | [8] 42.2% | [9] 22.8% | [10] 15.3%

O=C(CCCCCCCn1cc(-c2cccnc2)nn1)Nc1ccccc1-c1ccccc1
inactive: [1] 87.9% | [2] 64.9% | [3] 25.8% | [4] 62% | [5] 84% | [6] 54.8% | [7] 17% | [8] 83.3% | [10] 47.4%

Cc1nc(Nc2cccc(NC(=O)Nc3ccc(Cl)cc3)c2)c2ccccc2n1
inactive: [1] 107% | [2] 87.2% | [3] 92.9% | [4] 88.2% | [5] 104% | [6] 105% | [7] 80.4% | [8] 81.8% | [9] 82.9% | [10] 76.7%

COc1ccc(Cn2cnc3cc(C(=O)Nc4cccc5ccccc45)ccc32)c(OC)c1
active: [3] 7.29% [30 µM] | [8] -13.9% [30 µM] | [10] 6.04% [30 µM]
inactive: [1] 44.4% [30 µM] | [2] 37.9% [30 µM] | [4] 29.8% [30 µM] | [5] 76.8% [30 µM] | [6] 23.8% [30 µM] | [7] 18% [30 µM]

CS(=O)(=O)c1ccc(-c2[nH]c3ccc(F)cc3c2/C=N/NC(N)=S)cc1
inactive: [1] 27.4% | [2] 31.8% | [3] 21% | [4] 40.2% | [5] 37.8% | [6] 25.2% | [7] 39.4% | [8] 17% | [10] 11.7%

Cc1nc2ccccc2c(/C=C/c2ccc(Cl)cc2)c1C(=O)/C=C/c1ccc(Cl)cc1
active: [1] -13.6% | [2] -11.9% | [3] -61.6% | [4] -86.2% | [5] -6.59% | [6] -90.3% | [7] -33.8% | [8] -75.5% | [9] 7.4% | [10] 5.06%

O=C(O)C1C[C@](O)(c2ccc(F)cc2)[C@@H](c2ccc(F)cc2)O1 (stereo not given in full)
inactive: [1] 102% | [2] 105% | [3] 116% | [4] 78.5% | [5] 108% | [6] 116% | [7] 40.5% | [8] 156% | [9] 82.4% | [10] 97.2%

CCOC(=O)C(=CNc1ccccc1[N+](=O)[O-])C(=O)OCC
inactive: [1] 101% | [2] 114% | [3] 94.2% | [4] 78.2% | [5] 106% | [6] 86% | [7] 98.9% | [8] 64.1% | [9] 93.7% | [10] 96.1%

CC1(C)CC(=O)c2c(ccc(C(=O)C[C@H](N)CO)c2N)O1
inactive: [1] 36.8% | [2] 80% | [3] 32.6% | [4] 43.4% | [5] 79.4% | [6] 46.2% | [7] 20.3% | [9] 17.7% | [10] 38.5%
active: [8] -16.8%

CSc1nc(N)c(CNC(C)c2ccccc2)c(=O)n1C (stereo not given)
inactive: [1] 98.9% | [2] 100% | [3] 101% | [4] 80.5% | [5] 120% | [6] 97.9% | [7] 107% | [8] 102% | [9] 106% | [10] 93.1%

COc1ccc(/C(C)=C(\c2ccc(Cl)cc2)c2ccc(OCCN(C)C)cc2)cc1F
inactive: [1] 105% | [2] 81.6% | [3] 70.6% | [4] 54.7% | [5] 59.1% | [6] 92% | [7] 56.2% | [8] 98.5% | [9] 40.2% | [10] 39.5%

COc1cc2nc(Nc3ccc(F)cc3)nc(N)c2cc1OC
inactive: [1] 91% | [2] 106% | [3] 92% | [4] 76.1% | [5] 95.2% | [6] 101% | [7] 102% | [8] 63.6% | [9] 81.4% | [10] 65.3%

Cc1nc(Nc2ccc(NC(=S)Nc3ccccc3)cc2)nc2nc(Nc3ccc(S(=O)(=O)O)cc3)[nH]c(=O)c12
inactive: [1] 104% | [2] 111% | [3] 109% | [4] 78.9% | [5] 125% | [6] 128% | [7] 82.5% | [8] 158% | [9] 84.5% | [10] 89.7%

N#Cc1cccc(-c2nc3ccccn3c2NCCN2CCOCC2)c1
inactive: [1] 100% | [2] 104% | [3] 96% | [4] 73.3% | [5] 101% | [6] 98.3% | [7] 85.1% | [8] 99.1% | [9] 92.5% | [10] 96.5%

Cc1c(C(N)=O)sc2nc(C)n(/N=c3\scc(-c4ccccc4)n3Cc3ccccc3)c(=O)c12
active: [2] -6.97% | [4] 4.13% | [5] 2.89% | [6] 7.27% | [7] -40.6% | [8] 0.708% | [9] -12.2%
inactive: [1] 10% | [3] 47.7% | [10] 12.1%

O=S(=O)(NCCNc1cc(-c2c(-c3cccc(O)c3)nc3sccn23)ccn1)c1ccc(Br)cc1
inactive: [1] 79.5% | [2] 56.8% | [3] 45.3% | [5] 83.2% | [6] 56.7% | [7] 39% | [8] 51.1% | [9] 39.9% | [10] 32.9%
active: [4] -1.33%

CS(=O)(=O)c1ccc(-c2nc3cc(Cl)ccc3n2CC(=O)NO)cc1
inactive: [1] 88.2% | [2] 99.4% | [3] 95% | [4] 82.4% | [5] 112% | [6] 93.7% | [7] 93.6% | [8] 101% | [9] 93.8% | [10] 94.2%

Oc1[nH]c2ccccc2c1/C=c1/cc2c(c(-c3ccc(F)cc3)n1)=Nc1ccccc1-2
inactive: [2] 38.2% | [5] 16.3% | [7] 14.8%
active: [1] -3.73% | [3] -0.749% | [4] -12.1% | [6] -43.4% | [8] -4.07% | [10] -15.6%

CNCCNc1nc2ccccc2c2c(=O)c3cc(F)ccc3oc12
inactive: [1] 100% | [2] 71.9% | [3] 46.9% | [4] 37.7% | [5] 80.2% | [6] 24% | [7] 45% | [9] 52.4% | [10] 10.7%

O=C(/C=C/C12c3ccccc3C(c3ccccc31)C1C(=O)NC(=O)C12)c1ccccc1 (stereo not given)
inactive: [1] 30.9% | [2] 21% | [3] 18.8% | [4] 39.7% | [5] 44.3% | [6] 32.7% | [7] 45.2% | [9] 12.6% | [10] 16.6%

Cc1ccc2c(n1)C(=O)C(Oc1ccc(F)cc1)=CC2=O
active: [6] 9.92%
inactive: [1] 110% | [2] 103% | [3] 100% | [4] 93.9% | [5] 101% | [7] 99.1% | [9] 40.2% | [10] 66.2%

COc1cc(-c2ccc(-c3ccc(C(=N)N)nc3)s2)cc(OC)c1OC
inactive: [1] 89.3% | [2] 89.9% | [3] 66.6% | [4] 70.5% | [5] 102% | [6] 47.1% | [7] 95.9% | [9] 10.9% | [10] 23.8%

O=C(NCc1cn(Cc2cccc(Oc3ccccc3)c2)nn1)c1cccnc1NCc1ccc(Cl)cc1
inactive: [1] 13.9% | [2] 30.7% | [3] 40.9% | [4] 30.5% | [5] 62.2% | [6] 41.9% | [7] 32.2% | [10] 14.6%
active: [8] -4.32%

Cc1ccc(S(=O)(=O)N(CC[C@@H]2C[C@H]2c2cc3ccccc3o2)C(=O)NC2CCCCC2)cc1
inactive: [1] 101% | [2] 101% | [3] 100% | [4] 75.9% | [5] 106% | [6] 96.9% | [7] 80.1% | [9] 118% | [10] 94.7%
